Screening results: PubChem BioAssay, several laboratories
rCAG RNA binder: binders of r(CAG) RNA repeats, primary screen, biochemical, fluorescence; r(CAG) RNA repeat, TO-PRO-1 dye displacement fluorescence; inhibition, % at 3 µM; 370,000 compounds, 1.3% hits;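 active = inhibition above the plate cutoff, the mean of all test compounds on that plate plus 3 SD, cut at about 35% in these data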;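 also: higher means more dye released from RNA so lower well fluorescence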
MPTP inh: mitochondrial permeability transition pore inhibitors, primary screen, biochemical, isolated mouse mitochondria, absorbance; AID 602449, 2012; inhibition, % at 10 µM; 360,000 compounds, 1.4% hits; Ca2+ swelling absorbance, 30 min;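 active = inhibition of 50% or more, scaled per plate between neutral and stimulator controls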
Myeloid diff MLP: induction of myeloid progenitor differentiation, primary screen, cell-based, flow cytometry, MLPCN library | calls only at 10 µM | AID 624256, 2012 | 360,000 compounds, 1% hits | ER-HoxA9 myeloid progenitors, lysozyme-GFP differentiation;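 active = normalized GFP-positive differentiation at or above the plate's own cutoff, the solvent-only control mean plus 3 SD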;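 also: cells exposed to compound for four days before flow analysis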
NR3A LBD binder: binders of NR3A ligand-binding domain, primary screen, biophysical, differential scanning fluorimetry, uHTS | Glutamate receptor ionotropic, NMDA 3A (GRIN3A) ligand-binding domain | NR3A LBD differential scanning fluorimetry, Tm shift; 0% = protein alone, 100% = glycine-bound protein | Tm shift relative to glycine control, % at 25 µM | 340,000 compounds, 2.5% hits;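 active = melting temperature shift of at least 10% of the positive control shift, at one fixed dose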
FAS TE block: FAS thioesterase domain inhibitors, primary screen, biochemical, fluorescence intensity, uHTS; recombinant FAS-TE, OMFH fluorogenic substrate, fluorescence endpoint; inhibition, % at 15 µM; 360,000 compounds, 0.67% hits;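 active = compounds whose normalised, plate-corrected inhibition of enzyme fluorescence in the single-dose primary screen is 50% or more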
Large screens that a line does not name were inactive. In the library only some 5.7% were active in any assay of this set; here they are far more common.

Nc1nc(Cl)nc2c1ncn2[C@@H]1O[C@H](CO)[C@@H](O)[C@@H]1F	none (no result: MPTP inh, Myeloid diff MLP, NR3A LBD binder, FAS TE block)
O=C(CSc1nc(-c2ccc(F)cc2)nc2c1Cc1ccccc1O2)Nc1cccc(C(=O)O)c1	NR3A LBD binder 19.0
COc1cccc(CNS(=O)(=O)c2cc(Br)cc3c2N(C(C)=O)C(C)C3)c1 (stereo not drawn)	NR3A LBD binder 12.1
CCN(CC)C(=O)CC[C@@H]1CC[C@]2(CCCN(Cc3cccs3)C2)O1	none (no result: MPTP inh, Myeloid diff MLP, NR3A LBD binder, FAS TE block)
Cc1ccc(-c2cc(C(=O)N/N=C/c3ccc(Cl)cc3)n[nH]2)o1	NR3A LBD binder 31.4 (no result: Myeloid diff MLP)
CC(=O)Nc1ccc2nc(NC(=O)COc3ccccc3C)sc2c1	NR3A LBD binder 23.2
CSC1=N/C(=C\c2ccc(C)cc2)C(=O)S1	none
Cc1ccc(C(=O)Nc2sc(C)c(C)c2C(=O)c2ccccc2)cc1	NR3A LBD binder 20
CSc1ccccc1-n1nnnc1SCC(=O)NCc1cccs1	none
COc1ccc(/C=C2\N=C(c3ccc(C)cc3)OC2=O)cc1	none
O=C(NCCc1c[nH]c2ccccc12)c1ccc2c(c1)OCO2	NR3A LBD binder 22
Cc1c([N+](=O)[O-])c(C(=O)Nc2ccc3c(c2)OCCO3)nn1C	NR3A LBD binder 10
CC(C)N(CCNS(=O)(=O)c1ccc(Cl)cc1)C(C)C	none
O=C(c1cccs1)N1CCN(c2ncc(C(F)(F)F)cc2Cl)CC1	NR3A LBD binder 11
COc1ccc(CN2CN3Cc4cc(OC)ccc4C3CS2(=O)=O)cc1 (stereo not drawn)	none (no result: MPTP inh, Myeloid diff MLP, NR3A LBD binder, FAS TE block)
O=C(NNC(=S)NC(=O)c1cccs1)c1ccc(NC(=O)c2ccccc2)cc1	NR3A LBD binder 23.1
C=CCn1c(SCC(=O)O)nnc1-c1ccco1	none (no result: MPTP inh, Myeloid diff MLP, NR3A LBD binder, FAS TE block)
CCCCNC(=O)C1(C)CCCCCN1Cc1cccc2c(OC)cc(C(=O)OCC)cc12 (stereo not drawn)	none (no result: NR3A LBD binder)
CC(=O)Nc1ccc(NC(=O)COC(=O)c2ccccc2SCC(=O)N2CCCC2)cc1	none
C/C(=N\NC(=O)c1ccc(O)cc1)c1ccc2c(c1)Nc1ccccc1S2	NR3A LBD binder 20.6 (no result: Myeloid diff MLP)
CC1(c2ccccc2)NC(=O)N(CC(=O)Nc2ccc([N+](=O)[O-])cc2)C1=O (stereo not drawn)	none
COc1ccc(CNS(=O)(=O)/C=C/c2ccc(OC)cc2CNC(=O)OC(C)(C)C)cc1	none (no result: MPTP inh, Myeloid diff MLP, NR3A LBD binder, FAS TE block)
Cc1ccccc1/C=N/N1CCN(c2ccccc2)CC1	NR3A LBD binder 12.7
Cn1cc(/C=N/NC(=O)c2cc3cc(Br)ccc3o2)c2ccccc21	NR3A LBD binder 21.8
Cc1ccc(-n2c(SCC(=O)NCc3ccco3)nc3c(sc4ccccc43)c2=O)cc1	NR3A LBD binder 10
Cc1ccc(-c2nc(N/N=C/c3cccnc3)c3ccccc3n2)cc1	Myeloid diff MLP inconclusive
CC(C)[C@H](NC(=O)C1CC1)C(=O)N1CCC[C@H]1C(=O)NCc1ccccc1	none (no result: MPTP inh, Myeloid diff MLP, NR3A LBD binder, FAS TE block)
Cc1ccc(SCCNC(=O)/C=C/c2cccc([N+](=O)[O-])c2)cc1	none
COc1ccc(C(=O)Nc2nc3ccc(S(C)(=O)=O)cc3s2)cc1	NR3A LBD binder 10.4
COc1ccc2sc(N(CCCN(C)C)C(=O)c3ccc(S(=O)(=O)N4CCCC4)cc3)nc2c1	none
CCCCCCCCN1C(=O)[C@H](CC(=O)NCCc2ccccc2OC)C[C@@]2(C(=O)OC)CC(C)(C)CC=C12	none (no result: NR3A LBD binder, FAS TE block)
O=C(O)c1cnn(-c2nc(-c3ccc(Cl)cc3)cs2)c1C(F)(F)F	NR3A LBD binder 28
Cc1cc(C)n(CCc2nc(-c3ccc(C(C)(C)C)cc3)cs2)n1	NR3A LBD binder 12
COc1ccc([N+](=O)[O-])cc1NC1CCCCC1	NR3A LBD binder 15
Cc1ccc(-c2cc(-c3nnc(SCC(=O)Nc4nccs4)n3N)[nH]n2)cc1	none (no result: MPTP inh, Myeloid diff MLP, NR3A LBD binder, FAS TE block)
Cc1ccc(N(C(=O)CNC(=O)c2ccco2)C(C(=O)NC2CCCC2)c2cccnc2)c(C)c1 (stereo not drawn)	Myeloid diff MLP active
CC(C)CNC(=O)OCc1cn(Cc2cccc(F)c2)nn1	none (no result: MPTP inh, Myeloid diff MLP, NR3A LBD binder, FAS TE block)
CC(C)C(=O)N[C@H]1[C@H](O)CCC[C@@]12C(=O)N(Cc1ccccc1)c1ccccc12	none (no result: MPTP inh, Myeloid diff MLP, NR3A LBD binder, FAS TE block)
O=C(c1ccc([N+](=O)[O-])s1)N1CCc2ccccc21	Myeloid diff MLP active
O=[N+]([O-])c1cccc(-c2ccc(C(=S)N3CCOCC3)o2)c1	none
O=C(O)c1cccc(Nc2nc(-c3ccc([N+](=O)[O-])cc3)nc3ccccc23)c1	none
CC(=O)c1cccc(NC(=O)CSCc2ccc(Br)cc2)c1	NR3A LBD binder 23
CC1CCN(Cc2c(C(=O)N/N=C/c3cccc(C(F)(F)F)c3)nnn2-c2nonc2N)CC1	NR3A LBD binder 16.0
COc1ccc(CCNC(=O)c2ccccc2C(=O)NCCc2ccc(OC)cc2)cc1	none
CCN(CC)S(=O)(=O)c1cc(C(=O)OC)ccc1Cl	none
CC(=O)c1ccc(N(C(=O)Cn2nnc(-c3ccccc3)n2)C(C(=O)NC2CCCCC2)c2ccccn2)cc1 (stereo not drawn)	none
COc1c(Cl)cc(Cl)cc1C(=O)Nc1ccc(NC(=O)c2cccs2)cc1	NR3A LBD binder 214
Cc1c(N=C/C=C2\N(C)c3ccccc3C2(C)C)c(=O)n(-c2ccccc2)n1C	none
C#CCN1C(=O)[C@]2(OCCC=C[C@H]2C)c2cc(OC)ccc21	none (no result: MPTP inh, Myeloid diff MLP, NR3A LBD binder, FAS TE block)
CCOc1ccc(-n2c(SCC(=O)Nc3ccc(CC)cc3)nc3n[nH]c(C)c3c2=N)cc1	Myeloid diff MLP active
CCOC(=O)c1sc(NC(=O)CSc2ccccn2)c(C#N)c1C	none
N#Cc1c2c(c(=S)n(-c3ccccc3)c1N)CCCC2	Myeloid diff MLP active
COc1ccc(OC)c(S(=O)(=O)CC(=O)c2cc3ccccc3oc2=O)c1	none (no result: MPTP inh, Myeloid diff MLP, NR3A LBD binder, FAS TE block)
COc1cc(NC(=S)NCCc2c[nH]c3ccccc23)c(OC)cc1Cl	NR3A LBD binder 36.0
O=C(O)c1ccc(COc2ccccc2C=C2C(=O)c3ccccc3C2=O)cc1	Myeloid diff MLP active, NR3A LBD binder 29
C[C@H]1CN(S(=O)(=O)C(C)(C)C)[C@H](CCO)/C1=C\CCO	none (no result: MPTP inh, Myeloid diff MLP, NR3A LBD binder, FAS TE block)
c1ccc(-c2csc3ncnc(N4CCc5ccccc5C4)c23)cc1	NR3A LBD binder 12.7
Cc1ccc(-c2csc(NC(=O)c3cccc([N+](=O)[O-])c3)n2)cc1	NR3A LBD binder 24.6
CCOc1ccc(/C=N/NC(=O)c2nnn(-c3nonc3N)c2CN2CCC(C)CC2)cc1	NR3A LBD binder 10.9 (no result: Myeloid diff MLP)
O=C(Nc1ccc(C(=O)N2CCCC2)cc1)Nc1ccc(Cl)cc1Cl	none
